The list is not random: actives were taken first. Their share in the collection is about 2.4%.
Prx2 Sm inh = Schistosoma mansoni Prx2 inhibition; actives 0.07% (n = 65,000); S. mansoni Prx2 activity coupled to TGR/GSH (TGR is thioredoxin glutathione reductase), NADPH fluorescence loss, qHTS; Potency, µM; AID 448
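qHTS, coupled TGR/Prx2 format; 15 min compound preincubation at RT; reaction started with H2O2 (2.5 mM aliquot); kinetic NADPH fluorescence decrease, ex 365/em 450 nm.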
LT uptake inh = anthrax lethal toxin internalization inhibition | Cells, anthrax lethal toxin internalization, FRET ratio (460/530) | Potency, µM (doses to about 40 µM), inactives show top-dose activity change, negative = inhibition, actives largely listed as inhibitors | actives 0.67% (n = 70,000); note: % is set by controls: 0 for no effect and ±100 for the full control effect; nearly all actives have a fitted effect of over 50% in size
AmpC inh no det = blocks E. coli AmpC beta-lactamase in absence of detergent. Potency, µM (titrated, usually from 28.7 µM), for the others: top-dose activity change, negative = inhibition. actives 1.8% (n = 71,000). AmpC nitrocefin hydrolysis, absorbance 480 nm, no detergent. P00811; note: % of control where 0% means no effect
Target sequence (P00811 whole entry, looked up): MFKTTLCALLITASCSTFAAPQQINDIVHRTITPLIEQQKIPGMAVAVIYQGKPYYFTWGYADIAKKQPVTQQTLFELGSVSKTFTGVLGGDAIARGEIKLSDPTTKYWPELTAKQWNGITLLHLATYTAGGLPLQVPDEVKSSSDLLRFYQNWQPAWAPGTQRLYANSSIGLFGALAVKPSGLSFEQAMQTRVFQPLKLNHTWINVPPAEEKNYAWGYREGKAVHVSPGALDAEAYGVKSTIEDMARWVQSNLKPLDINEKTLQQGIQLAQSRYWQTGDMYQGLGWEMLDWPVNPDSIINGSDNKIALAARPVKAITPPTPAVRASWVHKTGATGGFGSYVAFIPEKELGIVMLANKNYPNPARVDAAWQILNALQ
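AmpC in 20 mM phosphate buffer pH 7.0 was preincubated 15 min at room temperature with compounds. Nitrocefin (800 uM stock) was then added and hydrolysis followed at 480 nm every 20 s for 4 min.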
AmpC det inh = inhibitors of E. coli AmpC beta-lactamase with detergent; P00811; actives 0.09% (n = 71,000); Potency, µM (series often up to 28.7 µM), inactives show at the top dose activity change, negative = inhibition; AID 584; purified AmpC, nitrocefin hydrolysis with detergent; active = well fitted curve in the direction sought with a large enough effect; inconclusive = small, poorly fitted or top-dose-only effect; note: % is set by controls: 0 for no effect and ±100 for the full control effect
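E. coli AmpC (5.3 nM) in 20 mM phosphate pH 7.0 with 0.01% Triton X-100, preincubated 15 min RT with compound; nitrocefin (2 uL of 800 uM stock) hydrolysis followed by 480 nm absorbance every 20 s over 4 min.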
Active calls of the source: *; ? = inconclusive; nt = no result given; [ ] = dose if it differs, or a comment. Unless noted, calls come from the whole dose curve. Potency is the fitted concentration of half-maximal effect.

SMILES	Prx2 Sm inh	LT uptake inh	AmpC inh no det	AmpC det inh
CCOC(=O)CN1c2ccccc2NC(=O)CC1C (stereo not given)	>57	-6%	4µM*[single pt active]	13%
O=C(CCc1ccccc1)N1CCN(CCO)CC1	>57	-8%	4µM*[single pt active]	11%
CN1CCN(CCCN2c3ccccc3Sc3ccc(Cl)cc32)CC1	>57	25µM*	61%[12.8 µM]	-2%[12.8 µM]
O=C1c2ccccc2C(Nc2ccccc2F)N1c1cccnc1 (stereo not given)	>57	0%	4µM*[single pt active]	13%
Cc1ccc(-c2csc(NC(=O)c3cccc(S(=O)(=O)N4CCN(C)CC4)c3)n2)cc1	>57	-24%	134%	11%
O=C(/C=C\c1ccc(O)c(O)c1)O[C@H]1C[C@@](O)(C(=O)O)C[C@H](O)[C@@H]1O	>57	?	4%	-2%
N#Cc1sc2nc(-c3ccccc3)cc(-c3ccco3)c2c1N	>57	?	6.3µM*	-1%
CCc1cccc(NC2c3ccccc3C(=O)N2c2ccc(C)cn2)c1 (stereo not given)	>57	?	43%	8%
Cc1nc(N(C)C)c2sc(=S)n(C)c2n1	>57	-5%	4µM*[single pt active]	7%
O=C(Nc1nc(-c2ccc(S(=O)(=O)N3CCCC3)cc2)cs1)c1cccs1	>57	-26%	-12%	-1%
Cc1ccc2nc(SCC(=O)NCc3ccco3)c(C#N)cc2c1	>57	-13%	16µM*[single pt active]	9%
CC(C)c1nccn1Cc1ccc(Cl)cc1Cl	>57	?	9%[5.75 µM]	-4%[5.75 µM]
O=C(Nc1ccccc1)N1CCC2(CC1)CCN(C(=O)c1csnn1)CC2	>57	?	48%	0%
Cc1ccc(N2CCn3c2nc2c3c(=O)n(CCc3ccccc3)c(=O)n2C)cc1	>57	7%	24%	-2%
CN(C)c1ncc2nc(-c3ccc(F)cc3)c(=O)n(C)c2n1	>57	?	-2%	-2%
COCCn1c(=O)c(-c2ccc(F)cc2)nc2cnc(N3CCOCC3)nc21	>57	?	10%	-1%
O=C(Nc1nc(-c2cccs2)cs1)c1cccc(S(=O)(=O)N2CCCCC2)c1	>57	?	7.9µM*	-3%
O=C(O)/C=C\c1cnc[nH]1	>57	4%	-3%	-2%
C[C@@](N)(/C=C\c1ccccc1)C(=O)O	>57	8%[8 µM]	10%[5.75 µM]	-5%[5.75 µM]
Nc1[nH]c(=O)nc2c1ncn2[C@H]1O[C@@H](CO)[C@@H](O)[C@@H]1O	>57	-8%[8 µM]	-2%[5.75 µM]	-1%[5.75 µM]
CCOC(=O)CSc1nnc(N)s1	>57	?	-11%	2%
COc1ccccc1-n1c(SCC(=O)NC(C)(C)C)nc(O)cc1=O	>57	?	-4%	-2%
CCOc1ccc(S(=O)(=O)n2c(C)nc3ccccc32)cc1	>57	-20%	4µM*[single pt active]	14%
O=C(Nc1nc(-c2ccc(S(=O)(=O)N3CCCCCC3)cc2)cs1)c1cccs1	>57	?	7.9µM*	-3%
Cc1cc[c]([Sb]2[O][C@H]([C@H](O)[C@H](O)C(=O)O)[C@@H](CO)[O]2)cc1	>57	-2%[8 µM]	-5%[5.75 µM]	-1%[5.75 µM]
SMILES	Prx2 Sm inh	LT uptake inh	AmpC inh no det	AmpC det inh
COc1ccccc1-n1c(SC)nc(O)cc1=O	>57	-12%	2.5µM*[single pt active]	11%
Cc1cc(C)n(-c2ccc(C(=O)OCC(=O)c3ccc(Br)s3)cc2)n1	>57	-9%	13µM*[single pt active]	2%
CCC(Oc1ccc2ccccc2c1)C(=O)O (stereo not given)	>57	-12%	3%	-1%
O=c1c2ccccc2sn1-c1ccc(S(=O)(=O)N2CCCCC2)cc1	>57	0.16µM*	-7%	-4%
NCCCCCCN	nt	7%	-2%	8%
CCN(CC)C(=O)C1CCCc2c1[nH]c1ccc(Cl)cc21 (stereo not given)	nt	-17%	4µM*[single pt active]	15%
Cc1cc(N2CCC(N(C)C3CCCC3)CC2)nc2cc(O)ccc12	>57	3.2µM*	27%	14%
Nc1ncnc2c1c(-c1ccc(Oc3ccccc3)cc1)cn2C1CCCC1	>57	16µM*	28%	1%
Cn1cc(C(=O)c2ccccc2)c2ccccc21	>57	-23%	4µM*[single pt active]	10%
O=S(=O)(Nc1nccs1)c1cc(Cl)ccc1Cl	>57	2%	10µM*[single pt active]	-5%
C=Cc1ccc(C=C)cc1	nt	10%	-4%	31%
O=C(Cn1c(=O)oc2cc(S(=O)(=O)N3CCCC3)ccc21)NCc1ccccn1	>57	-4%	4µM*[single pt active]	12%
CCC(C)N1CC23C=CC(O2)C(C(=O)OC)C3C1=O (stereo not given)	>57	10%	4µM*[single pt active]	13%
COc1ccc(OCc2nnc3n2N=C(c2ccc(Br)cc2)CS3)cc1	>57	?	4µM*[single pt active]	12%
CCCCOc1ccc(S(=O)(=O)n2c(C)nc3ccccc32)cc1	>57	?	43%	1%
CCOC(=O)CN1C(=O)C(O)=C(C(C)=O)C1c1ccccc1 (stereo not given)	>57	nt	1%	-2%
COC(=O)c1c(-c2cc(OC)c(OC)c(OC)c2)c2ccc(OCc3ccccn3)cc2c(=O)n1-c1ccc(N)cc1	>57	13%	158%	-2%
Clc1ccc(-c2nnc(SCc3nc(-c4ccccc4)no3)o2)cc1	>57	?	4µM*[single pt active]	11%
CCOC(=O)c1ccc(NC2c3ccccc3C(=O)N2c2cccnc2)cc1 (stereo not given)	>57	-5%	62%	11%
c1ccc(-c2ccc(-c3nc(-c4ccccn4)no3)cc2)cc1	nt	3.2µM*	44%	12%
O=C(CSc1nnc(COc2ccc(Cl)cc2)o1)N1CCN(c2ccccc2)CC1	>57	?	-11%	-1%
O=C(c1cccc(F)c1)N1CCC[C@@]2(CCN(Cc3nccs3)C2)C1	>57	3%	24%	0%
CCCCC[C@H](CC(=O)NO)C(=O)N[C@@H](C(=O)N1CCC[C@H]1CO)C(C)C	>57	4%	-1%	2%
CC(C)CC(NS(=O)(=O)c1ccc2c(c1)oc(=O)n2C)C(=O)NC1CCCc2ccccc21 (stereo not given)	>57	-2%	4µM*[single pt active]	12%
N#Cc1c(-c2ccccc2)cc(-c2ccco2)c(C#N)c1N	nt	?	6.3µM*	12%
SMILES	Prx2 Sm inh	LT uptake inh	AmpC inh no det	AmpC det inh
C[C@@]1(CCOCc2ccccc2)NC(=O)NC1=O	>57	?	-3%[5.75 µM]	-3%[5.75 µM]
N#Cc1nc(-c2ccccc2F)oc1NCCN1CCOCC1	>57	9%	4µM*[single pt active]	13%
[O]=[Cd]	nt	-13%	1%	12%
Cc1ccccc1C(=N)c1ccccc1Cc1cccc2ccccc12	>57	?	-14%[5.75 µM]	-4%[5.75 µM]
O=C(CCc1ccc(S(=O)(=O)N2CCCCC2)cc1)c1nnc(-c2ccccc2)o1	>57	-22%	20µM*[single pt active]	-6%
Clc1cccc(-c2nc(-c3ccccn3)no2)c1	>57	-4%	11%	-1%
O=C(CSc1nnc(-c2ccc(Cl)cc2)o1)N1CCN(c2ccccc2)CC1	>57	0%	10µM*[single pt active]	-3%
COc1ccccc1-c1cncnc1Nc1ccc(F)cc1	>57	-4%	6%	8%
COCC(=O)N1CCC2(CC1)CN(c1cccc(-c3ccccc3)c1)C2	>57	-6%	181%	-7%
N#CC[N+]1(Cc2ccccn2)CCCC1	>57	?	1%[5.75 µM]	-2%[5.75 µM]
Cc1ccc(-c2noc(-c3ccccc3Br)n2)cc1	nt	?	-17%	10%
